# Reference: PubChem BioAssay AID740 (SRMLSC, 2007)
# Among all 96,000 compounds or so, about 65 (0.07%) were called active. What follows is part of a selection rich in actives, with near analogues and random picks from the rest. Unmarked numbers belong to inactive results. No stated cut-off is given here; in the data, active means inhibition above about 25%; inactive means the rest.
# Test: unspecified inhibition readout at 50 µM (AID 740)
# Settings: unspecified screen; active compounds read high
row,SMILES,inhibition
1,O=C(O)c1cccc(COCC(F)(F)C(F)F)c1,inactive
2,CCOC(=O)CSc1nnc(C2CCCCC2)n1C,inactive
3,CC(=O)Nc1cccc(C(=O)Nc2ccccc2C(=O)O)c1,0.32%
4,Cc1nc2scc(-c3ccccc3)c2c(=O)n1/N=C/c1ccco1,inactive
5,CCc1c(C)nc2[nH]nc(-c3ccccc3)n2c1=O,39.6% (active)
6,CCSc1nnc(-c2ccc(Cl)cc2Cl)o1,1.81%
7,Cc1ccc(NC(=O)NCCCN2CCCC2=O)cc1,1.44%
8,CC(=O)Nc1ccc2c(c1)nc(CCN1CCOCC1)n2C,inactive
9,CCOC(=O)C1C(=O)NC(c2ccccc2)=NC1c1ccc(C(C)C)cc1 (stereo not given),1.01%
10,CCCn1ncc(C(=O)O)c1C,0.49%
11,COc1ccc(-c2noc(CCN3C(=O)c4ccccc4C3=O)n2)cc1OC,0.08%
12,COCCCNC(=O)CCn1c(=O)c2ccccc2n(CC(=O)Nc2c(C)cccc2C)c1=O,1.13%
13,CCOC(=O)c1cnn(-c2ccccc2)c1-n1cccc1C(=O)C(=O)Nc1ccccc1C(F)(F)F,74.2% (active)
14,Clc1ccc(Nc2ncnc3c2cnn3-c2ccccc2)cc1,inactive
15,Cc1ccc(S(=O)(=O)N(CC(=O)NC2CCCCCC2)c2ccccc2F)cc1,inactive
16,CC(C)(C)c1ccc(OCCn2ccccc2=O)cc1,25.3% (active)
17,Cc1cc(Oc2ccc(C#N)cc2)nc(N2CCOCC2)n1,inactive
18,CCC1(c2cccc(Cl)c2)NC(=O)N(Cc2cc(C(=O)OC)c(C)o2)C1=O (stereo not given),inactive
19,CCOC(=O)/C=C1\SCC(=O)N1CC(=O)NC12CC3CC(CC(C3)C1)C2,39.9% (active)
20,COC(=O)c1sc(S(=O)(=O)N2CCN(c3ccccc3)CC2)c(C(=O)OC)c1C,1.69%
21,Cc1sc(-c2ccccn2)nc1OC(=O)c1ccc(Cl)cc1,inactive
22,CCCCN(CC)CCNc1c(N2CCN(C(=O)OCC)CC2)c(=O)c1=O,inactive
23,CCOc1ccc(NCc2nnc(SCC(=O)Nc3cc(C)on3)n2-c2ccc(OC)cc2)cc1,inactive

row,SMILES,inhibition
1,Cc1ccc(NC(=O)C2=C(O)c3sccc3N(C)S2(=O)=O)cc1,1.91%
2,Cc1cc(C(=O)CSc2nnnn2-c2ccc(Cl)cc2)c(C)n1CC1CCCO1 (stereo not given),0.29%
3,O=C(COc1ccc(Cl)cc1Cl)N1CCN(C/C=C/c2ccccc2)CC1,1.2%
4,Cc1ccc(-c2csc3ncn(/N=C/N(C)C)c(=O)c23)o1,0.16%
5,O=C(c1cc(-c2ccc(Cl)cc2)n(-c2ccc(Cl)cc2Cl)n1)N1CCOCC1,27.9% (active)
6,O=C(NCc1cccs1)c1ccc(N2CCCCC2)nc1,26% (active)
7,Cc1cc(C)n(-c2nc(SCCN(C)C)c3c4c(sc3n2)CCCC4)n1,inactive
8,CCS(=O)(=O)Nc1cccc(-c2nc3cccnc3s2)c1C,28.6% (active)
9,O=C(c1cc(-c2ccc(Cl)cc2)n(-c2cc(Cl)ccc2Cl)n1)N1CCOCC1,2.27%
10,Cc1ccc(/C=C2/SC(=S)N(CC(=O)Nc3ncc(Cc4ccc(C)cc4)s3)C2=O)cc1,0.58%
11,CC1CCCN(C(=O)Nc2cccc(NC(=O)N3CCCC(C)C3C)c2)C1C (stereo not given),0.11%
12,O=C(CSc1nnc(Cc2ccccc2)n1Cc1ccco1)NC1CCCC1,4.05%
13,CCNc1nc(NCC)nc(SCCOC(=O)COc2ccc(Cl)cc2Cl)n1,inactive
14,Cc1cc(NC(=O)CSc2nnc(CNc3ccc(F)cc3)n2C2CCCCC2)no1,26.7% (active)
15,Cc1ccn2c(NC(=O)c3ccccc3)c(-c3cccs3)nc2c1,inactive
16,COc1ccc(C(=O)OCC(=O)Nc2ccc(OC(F)F)cc2)c(OC)c1,inactive
17,Cc1ccc(S(=O)(=O)CC(N)=O)cc1,0.12%
18,O=C(CN1CCN(c2ncccn2)CC1)NCCC1=CCCCC1,50.1% (active)
19,COc1ccccc1NC(=O)C1CC(=O)OC1c1ccccc1 (stereo not given),inactive
20,COc1ccc(OC)c(-n2c(SCC(N)=O)nnc2-c2c[nH]c3ccccc23)c1,1.03%
21,CC(NC(=O)C1CCCN1S(=O)(=O)c1cccc2cccnc12)c1ccccc1 (stereo not given),3.39%
22,CCC(=O)N1CCN(c2ccccc2NC(=O)COc2ccccc2Cl)CC1,inactive
23,O=C(Nc1ccccc1-c1ccccc1)c1ccc(NC(=O)c2ccco2)cc1,61.8% (active)

row,SMILES,inhibition
1,CC(c1ccco1)N(C(=O)COc1ccc(Cl)cc1Cl)c1ccccn1 (stereo not given),39.3% (active)
2,CCS(=O)(=O)Nc1cc(-c2nc3cccnc3s2)ccc1C,0.46%
3,COCc1cc(=O)n2c(-c3ccccc3OC)n[nH]c2n1,inactive
4,O=C1CC(C(=O)Nc2ccccc2)C2(CCCCC2)O1 (stereo not given),1.6%
5,Cc1cc(C)c(C(=O)/C=C/c2ccc(C(C)C)cc2)c(=O)[nH]1,1.62%
6,Cc1sc2nc3ccc(NCc4ccco4)nn3c(=O)c2c1C,3.95%
7,NS(=O)(=O)c1ccc(CCNC(=O)C2CCCN2C(=O)OCc2ccccc2)cc1 (stereo not given),0.02%
8,COc1cc(C2C(C#N)=C(C)NC3=C2C(=O)c2ccccc23)cc(OC)c1OC (stereo not given),3.83%
9,COc1ccc(NC(=O)CN2CCCC(C)C2)c([N+](=O)[O-])c1 (stereo not given),0.73%
10,COCCSc1ccccc1C(=O)N1CCOCC1,inactive
11,CS(=O)(=O)N1CCN(c2ccccc2NC(=O)Cc2ccc(Cl)cc2)CC1,1.42%
12,CCOc1ccc(NC(=O)NCCCN2CCCC2)cc1,0.93%
13,Cc1nc2ccccc2c(=O)n1C1CCCCCC1,1.75%
14,CN(C)c1cccc(C(=O)Nc2ccc3nc4n(c(=O)c3c2)CCCCC4)c1,26.5% (active)
15,CCOC(=O)C1=C(C)Nc2nc(SC)nn2C1c1ccc(C(=O)OC)cc1 (stereo not given),0.25%
16,C=CCSc1nnc(-c2ccc(Cl)cc2Cl)o1,37.9% (active)
17,CCc1ccc(/C=C/C(=O)c2c(C)cc(C)[nH]c2=O)cc1,24.9%
18,COC(=O)CSc1nnc([C@H](Cc2ccccc2)NC(=O)OC(C)(C)C)o1,0.67%
19,O=C(NC1CCCC1)C1(c2ccccc2)CCN(S(=O)(=O)c2ccccc2)CC1,1.06%
20,COc1ccccc1Cn1c(=O)c2ccccc2n2c(SCc3csc(C)n3)nnc12,0.93%
21,O=c1[nH]c2cccnc2n1Cc1ccco1,1.89%
22,CCC(C)NC(=O)Cn1nc([N+](=O)[O-])c(Cl)c1C (stereo not given),0.92%
23,CC(NC(=O)c1ccc(S(=O)(=O)N(C)C)cc1)c1ccccc1 (stereo not given),26.5% (active)

row,SMILES,inhibition
1,CC(C)NC(=O)CSc1nnc2sc3ccccc3n12,29.1% (active)
2,Cc1ccc2nc(SCC(=O)Nc3c(C)n(C)n(-c4ccccc4)c3=O)[nH]c2c1,inactive
3,CS(=O)(=O)c1nc(-c2ccccc2)cc(C(F)(F)F)n1,inactive
4,COC(=O)CC(NC(=O)c1ccco1)c1ccc(C(C)C)cc1 (stereo not given),inactive
5,O=C(NCCN1CCOCC1)N1c2ccccc2Sc2ccccc21,0.23%
6,O=C(c1ccc(F)cc1)C(CN1CCOCC1)c1ccccc1 (stereo not given),inactive
7,CCOC(=O)CC(=O)CSc1nnc2sc3ccccc3n12,6.25%
8,Cn1cnnc1SCC(=O)c1ccc2c(c1)CCCC2,1.31%
9,COc1ccc(NC(=O)CCN2CCCCCC2)c(OC)c1,0.25%
10,O=C(c1cnn2c(C(F)(F)F)cc(-c3ccccc3)nc12)N1CCOCC1,37.1% (active)
11,COc1ccc(C(=O)C(CN2CCOCC2)c2ccccc2)cc1 (stereo not given),41.7% (active)
12,CCNc1nnc(-c2ccccc2OC)s1,inactive
13,CN(C)CCNc1ncnc2c1sc1nc(N3CCOCC3)c3c(c12)CC(C)(C)SC3,inactive
14,COc1cc(C(=O)N2CCC(c3nc(-c4cccnc4)no3)CC2)cc(OC)c1OC,inactive
15,Cc1c(NC(=O)c2ccc(F)cc2)c(=O)n(-c2ccccc2)n1C,inactive
16,CC(C)(C)c1ccc(S(=O)(=O)n2c(CN3CCOCC3)nc3ccccc32)cc1,0.34%
17,CC(=O)N1CCN(S(=O)(=O)c2cccc(C(=O)Nc3nc4c(s3)CCCC4)c2)CC1,0.78%
18,O=C1NCCCc2c1oc1cc(Br)c(O)c(Br)c21,4.63%
19,COc1cc(OC)c(C2=NOC(C(=O)Nc3cc(C)nn3-c3ccccc3)C2)cc1Cl (stereo not given),0.65%
20,Cc1ccccc1NC(=O)c1ccc(NC(=O)c2ccco2)cc1,inactive
21,CCC1CCCCN1C(=O)Nc1cccc(NC(=O)N2CCCCC2CC)c1 (stereo not given),31.9% (active)
